# Laboratory results from PubChem BioAssay AID652015 (National Center for Advancing Translational Sciences (NCATS), 2013).
# Records with an inconclusive call do not appear. Unmarked numbers belong to inactive results. Activity calls are given as the source filed them. Calls come from the whole dose curve; as a rule, active = well fitted inhibition curve with a large enough effect; inconclusive = small, poorly fitted or top-dose-only effect; inactive = no such curve, though single readings can be large or run the other way.
# Molecular target: Coelenterazine h 2-monooxygenase (Renilla reniformis) (UniProt P27652)
# Sequence (P27652 whole entry, looked up): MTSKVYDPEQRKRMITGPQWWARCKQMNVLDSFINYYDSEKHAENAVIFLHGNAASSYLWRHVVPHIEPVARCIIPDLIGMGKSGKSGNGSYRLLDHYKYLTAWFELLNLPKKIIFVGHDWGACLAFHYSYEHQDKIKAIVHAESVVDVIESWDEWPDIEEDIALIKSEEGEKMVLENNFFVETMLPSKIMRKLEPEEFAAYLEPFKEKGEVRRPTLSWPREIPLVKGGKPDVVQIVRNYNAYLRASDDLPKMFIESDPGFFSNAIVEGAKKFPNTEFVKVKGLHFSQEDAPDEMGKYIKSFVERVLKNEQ
# Test: qHTS Assay for Inhibitors of Sea Pansy Luciferase from the GSK Published Protein Kinase Inhibitor Set
# Details: purified Renilla luciferase, luminescence; series mostly up to 57.5 µM; activity change, negative = inhibition: at the top concentration
# Text: FLuc (firefly luciferase) is the prototypical bioluminescent reporter gene from Photinus pyralis.[1] The enzyme catalyzes the oxidation luciferin via luciferin-AMP to produce light. FLuc is used in cell-based reporter gene-based assays for screening small molecule chemical libraries. However, small molecule luciferase inhibitors present in most large chemical libraries are often enriched in the output of high throughput screens using this reporter sometimes complicating interpretation and candidate selection.
# RLuc is a bioluminescent reporter gene luciferase from Renilla reniformis, also known as the sea pansy. RLuc uses the luciferin substrate coelenterazine. RLuc is often used in combination with the nonhomologous luciferase FLuc (firefly luciferease) as a trasfection or pathway normalization control. Recently, non-homologous reporters have been described for high throughput screening 'coincidence' reporter gene strategies.
# 1. Fan F, Wood KV (2007) Bioluminescent assays for high-throughput screening. Assay Drug Dev Technol 5: 127-136.
# 2. Thorne N, Inglese J, Auld DS (2010) Illuminating insights into firefly luciferase and other bioluminescent reporters used in chemical biology. Chem Biol 17: 646-657.
# 3. […] Chem Biol 19: 1060-1072.
# 4. Michelini E, Cevenini L, Mezzanotte L, Coppa A, Roda A (2010) Cell-based assays: fuelling drug discovery. Anal Bioanal Chem 398: 227-238.
# 5. Cheng KC, Inglese J (2012) A coincidence reporter-gene system for high-throughput screening. Nat Methods 9: 937.
# Biochemical renilla luciferase enzyme assay
# NCGC Assay Protocol Summary:
# Reagents: 50mM Tris acetate, pH 7.5; 100uM NaCl; 5uM Coelenterazine H (Promega #S2011); 0.01% Tween-20; 0.05% BSA; 1nM R. reniformis luciferase (Nanolight Technologies #314)
# Control compounds used were a known renilla luciferase inhibitor BTS (Tocris Biosciences #1870) and DMSO.
# Three microliters containing renilla luciferase substrate in buffer (final concentrations: 50mM Tris acetate, pH 7.5, 100uM NaCl, 0.01% Tween-20, 0.05% BSA, 5uM coelenterazine h) are dispensed into each well of a Greiner white, solid-bottom 1536-well format plate using a flying reagent dispenser (FRD). These assay plates were then treated with 23nL of compound or DMSO using a Kalypsys pin tool, which allows for delivery of a 7-point interplate titration of each compound to the assay plate (quantitative HTS), with final compound concentrations ranging from approximately 60uM to 300pM. One microliter of renilla luciferase in 50mM Tris-acetate buffer was then delivered by FRD to each well for a final enzyme concentration of 1nM. Luciferase activity was then measured using an Envision plate reader (PerkinElmer), with an average incubation time of 2 min.
# Potency is the fitted concentration of half-maximal effect.
Structure (SMILES),"activity change, negative = inhibition",Potency
COc1cc(Nc2ncc(-c3ccccc3)o2)cc(OC)c1OC,24.1%,
Nc1ncnc2occ(-c3ccc(NC(=O)Nc4cc(C(F)(F)F)ccc4F)cc3)c12,,inactive
CCn1c(-c2nonc2N)nc2c(C#CC(C)(C)O)ncc(OCC3CCNCC3)c21,3.18%,
COc1cc(C=NNc2ncnc3c2cnn3C(C)C)ccc1O,5.48%,
Cc1cccc(Nc2ncc(-c3ccccc3)o2)c1,38.5%,
NC(=O)c1cc(-c2ccncc2)cc(-c2ccccc2)c1N,36.8%,
CC(C)c1ccc2c(N=Nc3ccc(S(N)(=O)=O)cc3)c(O)[nH]c2c1,10.9%,
COc1cc2ncn(-c3cc(OCc4ccccc4Cl)c(C(N)=O)s3)c2cc1OC,56.4%,
NS(=O)(=O)c1ccc(Nc2ncc(-c3ccccc3)o2)cc1,12.6%,
O=C1NC(=O)C(c2ccc(Cl)cc2)=C1Nc1ccc(Cl)c(C(=O)O)c1,21.8%,
c1ccc(-c2[nH]ncc2-c2ccnc(-c3ccc(OCCn4ccnc4)cc3)c2)nc1,-9.9%,
O=C(Nc1n[nH]c2nc(-c3ccco3)c(Br)cc12)C1CC1,18.8%,
O=C1NC(=O)C(c2cccc(Cl)c2)=C1Nc1ccc(Cl)c(C(=O)O)c1,30.4%,
Cc1ccc(O)cc1Nc1ccnc2ccc(S(C)(=O)=O)cc12,30.1%,
CC(C)(CO)CNC(=O)c1ccc2[nH]c(O)c(N=Nc3ccc(S(N)(=O)=O)cc3)c2c1,11.9%,
CS(=O)(=O)Nc1ccc(-c2ccc3c(NC(=O)C4CC4)n[nH]c3c2)cc1,25.6%,
N#Cc1c(NC(=O)c2ccc(F)cc2)sc2c1CCCC2,8.45%,
COc1cc(N2CCN(C(C)C)CC2)ccc1Nc1nc(Nc2cccc(F)c2C(=O)O)c2cc[nH]c2n1,8.99%,
CN1CCC(n2cnc(-c3ccc(F)cc3)c2-c2ccnc(NCCO)n2)CC1,36.2%,
CN(C)CCOc1ccc(-c2cc(-c3ccc4c(c3)CCC4=NO)c(-c3ccncc3)o2)cc1,0.341%,

Structure (SMILES),"activity change, negative = inhibition",Potency
CC1=C(C(=O)Nc2ccc3[nH]ncc3c2)C(c2ccc(F)cc2)NC(=O)N1 (stereo not given),-1.71%,
Cc1ccc(C(=O)NC2CCCCC2)cc1-c1ccc(C(=O)NCC2CC2)cc1,8.65%,
CS(=O)(=O)CCN(CC#N)Cc1ccc(-c2ccc3ncnc(Nc4ccc(OCc5cccc(F)c5)c(Cl)c4)c3c2)o1,54.8%,
COc1cc(C=NNc2ncnc3c2cnn3-c2ccccc2)ccc1O,34.5%,
N#Cc1ccc2c(-c3ccnc(NC4CC4)n3)c(-c3ccc(F)cc3)nn2c1,-16.7%,
N#Cc1ccc(Oc2nccc(-c3c(-c4ccc(F)cc4)ncn3C3CCNCC3)n2)cc1,8.41%,
CCOc1nccc2c1nc(-c1nonc1N)n2CC,45.4%,
CCn1c(-c2nonc2N)nc2cncc(C(=O)N3CCNCC3)c21,43%,
Fc1ccc(-c2cc(-c3cn[nH]c3-c3ccccn3)ccn2)cc1,38.8%,
Cc1ccc2c(-c3ccnc(Nc4cccc(C(F)(F)F)c4)n3)c(-c3ccccc3)nn2n1,9.89%,
CN(C)c1ccc2[nH]c(O)c(C=Nc3ccc(S(N)(=O)=O)cc3)c2c1,,5.8 µM (active)
COc1cc(C)c(N(C)C(=O)CN(C)C)cc1Nc1nc(Nc2cccc(F)c2C(N)=O)c2cc[nH]c2n1,56.2%,
CS(=O)(=O)CCNCc1nc(-c2ccc3ncnc(Nc4ccc(OCc5cccc(C(F)(F)F)c5)cc4)c3c2)cs1,17.3%,
COc1cccc(C=NNc2ncnc3c2cnn3-c2cccc(OC)c2)c1,30.6%,
COc1cc2ncn(-c3cc(OCCc4ccccc4)c(C(N)=O)s3)c2cc1OC,13.2%,
COc1ccc2cc(-c3c(-c4ccncc4)nc(-c4ccc(S(C)(=O)=O)cc4C)n3C)ccc2c1,-10.9%,
CCS(=O)(=O)c1ccc(OC)c(Nc2ncc(-c3cccc(-c4ccccc4F)c3)o2)c1,11.3%,
Cc1ccc2c(-c3ccnc(Nc4ccccc4)n3)c(-c3ccc(F)cc3)nn2n1,22.8%,
N#Cc1c(NC(=O)c2ccccc2F)sc2c1CCCC2,24.9%,
COc1ccc(-c2nn3ncccc3c2-c2ccnc(Nc3ccc(F)c(F)c3)n2)cc1,33.8%,
